The results in this text go back to PubChem BioAssay.

For test [1], the system named is XIP peptide (Xip251-270) binding. Description: XIP fragment 251-270 binding compounds – biochemical, small-molecule microarray, fluorescence 635/667 nm, 0.1 µg/mL protein, primary screen (AID 1182). Particulars: fluorescent protein binding, 635 nm, higher = more signal, called active from +8 up or from −8 down.
The subject of a further test is XIP peptide (Xip251-270). Description: compounds binding XIP fragment 251-270 – biochemical, small-molecule microarray, fluorescence 635/667 nm, 0.5 µg/mL protein, primary screen (AID 1183). The conditions noted are these: fluorescence 635 nm, higher = more signal.
Test [2] is described as follows: blood-stage malaria parasite viability loss – strain 3D7, DAPI fluorescence, 100 nL, primary screen (AID 1184).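 Note: parasites grown inside human red blood cells in medium with human serum.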 The conditions noted are these: P. falciparum 3D7 growth, 3 d, higher = more signal.
Test [3] concerns the target Homeobox protein Hox-A13 (Mus musculus) (UniProt Q62424). Description: disruptors of Hoxa13 oligonucleotide interaction – biochemical, fluorescence polarization, labeled oligonucleotide, primary screen (AID 1185). The conditions noted are these: Hoxa13:DNA binding, 15 min, higher = more signal, called active from +8 up or from −8 down.

Structures are written as SMILES. The source made the active and inactive calls.

Sequence of Homeobox protein Hox-A13 (Mus musculus) (Q62424 whole entry, looked up): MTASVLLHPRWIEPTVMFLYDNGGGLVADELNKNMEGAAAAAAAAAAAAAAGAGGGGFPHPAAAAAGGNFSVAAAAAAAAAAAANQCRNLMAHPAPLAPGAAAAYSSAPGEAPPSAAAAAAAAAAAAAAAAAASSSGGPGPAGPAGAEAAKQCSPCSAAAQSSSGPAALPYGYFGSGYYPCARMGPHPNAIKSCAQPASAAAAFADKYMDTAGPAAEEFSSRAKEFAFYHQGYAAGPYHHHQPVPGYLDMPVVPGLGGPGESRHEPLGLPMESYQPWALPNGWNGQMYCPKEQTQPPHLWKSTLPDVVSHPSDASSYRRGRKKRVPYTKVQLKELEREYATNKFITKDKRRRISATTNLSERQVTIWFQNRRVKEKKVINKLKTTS

`O=C1[C@H]2[C@H]3[C@H](O)[C@H](O)CC(=NO[C@@H]4O[C@H](CO)[C@@H](O)[C@H](O)[C@H]4O)[C@@H]3CC[C@H]2C(=O)N1Cc1ccc2c(c1)OCO2`: the figures for the composite z-score (in test [1]; in the test on XIP peptide (Xip251-270)) were 0.297 (inactive) and 0.567, respectively. Moreover, the z-score in test [2] was -1.06; in test [3], -2.63 (inactive).
`CCCNC(=O)OC[C@H]1O[C@H](CCON=C2[C@H]3CCn4c(=O)n(-c5ccccc5)c(=O)n4[C@H]3[C@H](O)[C@@H]3O[C@H]23)C=C[C@@H]1Oc1ccc(OC)cc1`: the composite z-score in test [1] is 0.118 (inactive); in the test on XIP peptide (Xip251-270) it was 0.592. For the same compound, the z-score was -1.01 in test [2] and -6.53 (inactive) in test [3].
As for `CCN1C(=O)[C@H]2[C@H]3[C@H](O)[C@H](O)CC(=NOCc4ccccc4)[C@@H]3CC[C@H]2C1=O`, the composite z-score is -0.161 (inactive) in test [1] and 0.465 in the test with XIP peptide (Xip251-270). The z-score in test [2] was -0.165; in test [3], 0.697 (inactive).
As for `COC(=O)[C@H](C)NC(=O)CCC1CC(OC(=O)NCc2cccc3ccccc23)CC2(CCCC(COC(=O)NCC3CCCCC3)O2)O1` (stereo partly drawn), the composite z-score in test [1] was 0.0034 (inactive); in the test on XIP peptide (Xip251-270) it was 0.689. For the same compound, the z-score in test [2] is -1.96; in test [3] it was -2.34 (inactive).
As for `CC(CCN1CCc2nc(-c3ccccc3)c(-c3ccccc3)cc2C1)=NO[C@H](C)c1cn([C@@H]2COC[C@H]2O)nn1`, the results for the composite z-score (in test [1]; in the test on XIP peptide (Xip251-270)) were -0.378 (inactive) and 0.175, respectively. Moreover, the z-score in test [2] was 0.429; in test [3] it was -5.45 (inactive).
Turning to `CC(=O)OC[C@H]1O[C@@H](ON=C(C)CCN2CCc3nc(-c4ccccc4)c(-c4ccccc4)cc3C2)[C@H](OC(C)=O)[C@@H](OC(C)=O)[C@@H]1OC(C)=O`, the composite z-score in test [1] was 0.0113 (inactive); in the test on XIP peptide (Xip251-270) it was 0.71. Further, the figures for the z-score in test [2] and in test [3] were -1.08 and -5.05 (inactive), respectively.
Consider `COC(=O)CC1OC1[C@H](C)[C@@H](OC)C(C)C` (stereo partly drawn), for which the results for the composite z-score (in test [1]; in the test on XIP peptide (Xip251-270)) were -0.0835 (inactive) and -0.739, respectively. Moreover, the values for the z-score in test [2] and in test [3] were 0.599 and -4.65 (inactive), respectively.
With `O=C1C[C@@H](O)[C@@H](O)[C@@H]2[C@@H]3C(=O)N(c4ccc(F)cc4F)C(=O)[C@@H]3CC[C@@H]12`, the figures for the composite z-score (in test [1]; in the test on XIP peptide (Xip251-270)) were 0.0164 (inactive) and -0.0741, respectively. Besides, the z-score in test [2] was 0.452; in test [3] it was -0.595 (inactive).
For `COc1cccc([C@@H]2Oc3ccc(Br)cc3C(=O)[C@H]2O)c1` the same measures were 2.46 (inactive), 0.181, 0.988 and -1.54 (inactive).
For the compound `CC(C)[C@@H](OCc1ccccc1)[C@H](C)C=NOC[C@@H](C)[C@H](OCc1ccccc1)C(C)C`, the composite z-score in test [1] is 0.468 (inactive); in the test on XIP peptide (Xip251-270) it was -0.185. For the same compound, the values for the z-score in test [2] and in test [3] were 0.128 and 0.24 (inactive), respectively.
For `C[C@@H]1C=CCC(=O)OC[C@H](C)C(=O)N2CCC[C@H]2C(=O)OC1` the same measures were -0.318 (inactive), 0.827, 0.207 and -0.596 (inactive).
For `COC(=O)CC=C[C@H](C)[C@H](CO)NS(=O)(=O)c1ccc(C)cc1` the same measures were -0.291 (inactive), 0.507, 0.225 and -1.56 (inactive).
With `CCOC(=O)[C@H](Cc1ccccc1)NC(=O)CCC1CC(OC(=O)NCc2ccc3c(c2)OCO3)CC2(CCCC(COC(=O)NCc3cccc(C(F)(F)F)c3)O2)O1` (stereo partly drawn), the composite z-score in test [1] is 0.19 (inactive); in the test on XIP peptide (Xip251-270), 0.109. Moreover, the z-score was -2.01 in test [2] and -0.531 (inactive) in test [3].
With `CCCCc1nc2c(c3c1C[C@H](C)OC3)CN(CCC(C)C)CC2`, the figures for the composite z-score (in test [1]; with XIP peptide (Xip251-270)) were 0.172 (inactive) and 0.715, respectively. In addition, the z-score in test [2] is -0.522; in test [3] it was -5.63 (inactive).
For the compound `CCOC(=O)[C@H](Cc1ccccc1)NC(=O)CCC1CC(OC(=O)NCc2ccc3c(c2)OCO3)CC2(CCCC(COC(=O)NCc3ccccc3)O2)O1` (stereo partly drawn), the composite z-score in test [1] was -0.148 (inactive); in the test on XIP peptide (Xip251-270), 0.389. Further, the values for the z-score in test [2] and in test [3] were -1.76 and -0.513 (inactive), respectively.
For `CO[C@@H]1COC(=O)CC=C[C@@H](C)[C@H](OC)COC(=O)[C@H](COCc2ccccc2)NC(=O)CC=C[C@H]1C` the same measures were 0.025 (inactive), -0.988, -0.17 and -1.64 (inactive).
As to `COC(=O)[C@H](C)NC(=O)CCC1CC(OC(=O)NCCc2ccc(F)cc2)CC2(CCCC(COC(=O)NCC(c3ccccc3)c3ccccc3)O2)O1` (stereo partly drawn), the composite z-score is 0.477 (inactive) in test [1] and 0.577 with XIP peptide (Xip251-270). In addition, the z-score is -1.32 in test [2] and -4.47 (inactive) in test [3].
As to `CCOC(=O)[C@H](Cc1ccccc1)NC(=O)CCC1CC(OC(=O)NCCc2ccc(F)cc2)CC2(CCCC(COC(=O)NCC(c3ccccc3)c3ccccc3)O2)O1` (stereo partly drawn), the composite z-score was -0.295 (inactive) in test [1] and 0.651 in the test on XIP peptide (Xip251-270). For the same compound, the z-score in test [2] is -1.39; in test [3], -4.95 (inactive).
With `CC(CCN1CCc2nc(-c3ccccc3)c(-c3ccccc3)cc2C1)=NO[C@@H](C)c1cn([C@H](CO)Cc2ccccc2)nn1`, the composite z-score was -0.416 (inactive) in test [1] and -0.346 in the test on XIP peptide (Xip251-270). In addition, the z-score in test [2] was -0.17; in test [3], -4.81 (inactive).
With `O=C1[C@H]2[C@H]3[C@H](O)[C@H](O)CC(=NO[C@@H]4O[C@H](CO)[C@@H](O)[C@H](O)[C@H]4O)[C@H]3CC[C@H]2C(=O)N1Cc1ccc2c(c1)OCO2`, the composite z-score in test [1] is -0.0799 (inactive); in the test on XIP peptide (Xip251-270), 0.0812. Also, the z-score in test [2] is 0.185; in test [3], -0.567 (inactive).
For `CO[C@H]1COC(=O)[C@H](C)NC(=O)[C@@H](C)COC(=O)CC=C[C@@H]1C`, in that order: 0.166 (inactive), 0.518, 0.336 and -0.467 (inactive).
For `CO[C@@H]1COC(=O)[C@H](C)NC(=O)[C@@H](C)COC(=O)CCC[C@H]1C` the same measures were 0.144 (inactive), 0.652, -0.0339 and -2.16 (inactive).
